Screens from PubChem BioAssay.
Giardia FBPA inh: blocks Giardia fructose-bisphosphate aldolase activity | purified Giardia FBPA | A8B2U2 | Potency, µM (doses to about 59.6 µM), actives largely listed as inhibitors | AID 2451 | actives 0.71% (n = 290,000); also: nearly all actives have a fitted effect of over 55% in size
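40 nM FBPA preincubated 10 min at RT with compound (up to 57.5 uM final), then substrate plus GAPDH/TPI/NAD/arsenate coupling and diaphorase/resazurin added. Fluorescence read after 20 min at RT, 525/598 nm.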
Sm TGR inh: blocks Schistosoma mansoni thioredoxin glutathione reductase; actives 3% (n = 360,000); Q962Y6; AID 485364; purified TGR, DTNB reduction, TNB absorbance 405 nm; Potency, µM (top dose mostly 114 µM), most hits filed as inhibitors; also: nearly all actives have a fitted effect of over 60% in size
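Kinetic colorimetric format: TGR-catalysed, NADPH-driven DTNB reduction monitored via TNB absorbance. Enzyme dispensed at 20 nM; compound exposure 15 min at room temperature before reaction start.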
Tb PYK inh: T. brucei pyruvate kinase inhibition; TbPYK enzyme, Kinase-Glo Plus ATP luminescence, 45 min; AID 624173; actives 0.12% (n = 410,000); Potency, µM (doses to about 76.8 µM), usual class: inhibitors; also: nearly all actives have a fitted effect of over 50% in size
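ADP (130 uM final) triggers the TbPYK reaction after compound addition; incubation is 45 min at room temperature. Kinase-Glo Plus is then added and luminescence imaged. Normalized data are fitted to concentration-effect curves.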
RE007 growth inh: less growth of the S. pombe RE007 Vpr strain; S. pombe RE007 Vpr strain, BacTiter-Glo ATP luminescence, 24 h; Potency, µM (highest dose often 92.2 µM), most hits filed as inhibitors; actives 0.21% (n = 360,000); AID 651644; active = well fitted falling curve with a large enough effect; inconclusive = small, poorly fitted or top-dose-only effect; inactive = no such curve, though single readings can be large or run the other way; also: nearly all actives have a fitted effect of over 50% in size
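Fission yeast RE007 carrying one integrated HIV-1 vpr copy, seeded at OD 0.01 in PMG+AL medium with 23 nL pinned compound. Grown 24 h at 30 degrees; viability read by BacTiter-Glo luminescence after 5 min.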
LmPK inhibitor: blocks Leishmania mexicana pyruvate kinase activity | purified LmPK, Kinase-Glo ATP luminescence, 1 h | Potency, µM (doses to about 57.5 µM), hits mostly inhibitors | actives 0.37% (n = 290,000) | AID 1721
Target sequence (Q27686 whole entry, looked up): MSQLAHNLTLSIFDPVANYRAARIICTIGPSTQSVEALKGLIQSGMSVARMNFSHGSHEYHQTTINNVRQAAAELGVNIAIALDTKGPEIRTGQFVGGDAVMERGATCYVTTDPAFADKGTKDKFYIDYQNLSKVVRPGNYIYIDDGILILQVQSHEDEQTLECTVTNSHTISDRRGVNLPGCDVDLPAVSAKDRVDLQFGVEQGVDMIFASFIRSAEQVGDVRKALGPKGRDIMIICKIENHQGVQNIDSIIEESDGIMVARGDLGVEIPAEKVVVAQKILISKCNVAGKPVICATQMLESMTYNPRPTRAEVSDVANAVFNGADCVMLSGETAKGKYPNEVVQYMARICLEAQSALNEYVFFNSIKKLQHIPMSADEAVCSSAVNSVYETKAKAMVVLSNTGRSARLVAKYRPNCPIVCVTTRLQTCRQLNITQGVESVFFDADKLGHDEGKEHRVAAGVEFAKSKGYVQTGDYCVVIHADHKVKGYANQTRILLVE
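ATP generated from ADP (0.1 mM) and PEP (0.5 mM) by 0.1 nM LmPK over 1 h at room temperature (pH 7.2 imidazole buffer) was detected by coupled luciferase luminescence. Values were normalized to uninhibited and no-enzyme wells.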
A number is an active result; - = inactive; ? = inconclusive; . = no result given; [ ] = another dose, or the depositor's remark. Rows were chosen to be rich in hits. Some 3.3% of all compounds tested hit in one or more screens of this group. Unless noted, calls follow the shape of the dose curve; as a rule, active = well fitted curve in the direction sought with a large enough effect; inconclusive = small, poorly fitted or top-dose-only effect, or another doubt; inactive = no such curve, though single readings can be large; an effect the other way counts as inactive or inconclusive.

SMILES | Giardia FBPA inh | Sm TGR inh | Tb PYK inh | RE007 growth inh | LmPK inhibitor
COc1ccc(CC(=O)Nc2sc3c(c2C#N)CC(C)(C)NC3(C)C)cc1OC | - | 89µM | - | - | -
Cc1ccc(/C=C2/C(=O)NC(=O)N(C)C2=O)cc1 | - | - | - | - | -
Cc1ccnc(SC2CC(=O)N(c3ccc(Br)cc3)C2=O)n1 (stereo unspecified) | - | 50µM | - | - | -
CN(C)c1ccc(NC(=S)c2ccccn2)cc1 | ? | - | ? | ? | 4.5µM
O=C(O)CN1C(=O)/C(=C\c2ccc(OC(=O)c3ccco3)cc2)SC1=S | ? | - | - | - | -
CN(C)CC/C=C1\c2ccccc2COc2ccccc21 | - | 14µM | - | -[18.4 µM] | -
Nc1ccc(S(=O)(=O)c2cc(O)c3ccccc3c2O)cc1 | . | . | 11.2µM | - | .
COc1ccc2nc3oc(C(=O)N4CCN(c5cccc(Cl)c5)CC4)cc3cc2c1 | - | - | - | - | -
Cc1c(NC(C)c2ccccc2O)c(=O)n(-c2ccccc2)n1C (stereo unspecified) | - | 39.8µM | - | - | -
O=C(O)c1ccc(NC2=C(n3nnc4ccccc43)C(=O)c3ccccc3C2=O)cc1 | ? | 7.1µM | - | - | -
CCOc1ccc(N/C=C/C(=O)c2ccccc2)c([N+](=O)[O-])c1 | - | - | 25µM | - | 4µM
O=C(OCc1cc(Cl)ccc1OC(F)F)c1ccc([N+](=O)[O-])o1 | - | 13µM | . | . | -
CSc1nc(NCCOCCO)c2sc3nc(-c4ccco4)c4c(c3c2n1)CCC4 | - | 3.16µM | - | - | -
O=C(c1cccc(F)c1)N1CCC(N2CCOCC2)CC1 | ? | - | - | - | -
Cn1c(C(=O)OCC(=O)NCc2ccco2)cc2sccc21 | - | 50µM | - | - | -
COc1cc(OC)c(CN2CCc3c([nH]c4ccccc34)C2)cc1Br | - | 35.5µM | - | - | -
O=C(O)/C=C/C(=O)Nc1ccccc1C(=O)Nc1ccccc1 | - | 35µM | ? | - | -
COc1cc(C2C(C(C)=O)=C(O)C(=O)N2CCN2CCOCC2)ccc1O (stereo unspecified) | - | - | - | - | -
COC(=O)c1sc2ccccc2c1-n1cccc1C(=O)C(=O)Nc1ccc(OC)cc1 | - | - | - | - | -
N/C(=N\OC(=O)c1cc([N+](=O)[O-])ccc1Cl)c1ccccn1 | - | ? | - | - | -
COc1ccccc1N(CC(=O)NCCSCc1ccco1)S(=O)(=O)c1ccccc1 | - | 50µM | - | - | -
Cc1ccc(-n2sc3ccccc3c2=O)cc1S(=O)(=O)N1CCCCC1 | ? | - | 3.98µM | 15.8µM | -
CCOc1ccc(C(NC(C)=O)c2ccc(OC)c(OC)c2)cc1 (stereo unspecified) | - | - | - | - | -
N#C/C(=C\c1ccccc1)C(=O)NNS(=O)(=O)c1cccc([N+](=O)[O-])c1 | . | . | - | - | .
COc1ccc(-c2n[nH]c(=S)n2-c2ccc(Br)cc2)cc1OC | - | - | 4µM | - | 18µM
SMILES | Giardia FBPA inh | Sm TGR inh | Tb PYK inh | RE007 growth inh | LmPK inhibitor
CC(C)c1cccc(-c2csc(C(O)c3ccc(F)c(F)c3)n2)c1 (stereo unspecified) | . | . | - | 40µM | .
C=CCn1c(SCC(C)=O)nc2scc(-c3ccc(C)o3)c2c1=O | - | 15.8µM | - | - | -
CN1CCC(NC(=O)Cc2c(F)cccc2Cl)CC1 | - | - | - | - | -
O=C(O)/C=C/c1ccc(S(=O)(=O)Nc2ccccc2C(=O)Nc2ccc(F)cc2)cc1 | - | 45µM | - | - | -
CCOc1ccc(NC(=O)CC2C(=O)OCCN2CC)cc1 (stereo unspecified) | . | 11.2µM | - | . | .
Cc1cc(NC(c2cccnc2)c2ccc3cccnc3c2O)no1 (stereo unspecified) | - | - | - | - | -
Cc1cc(C)cc(N(C(=O)CNC(=O)c2ccco2)C(C(=O)NC2CCCCC2)c2cccnc2)c1 (stereo unspecified) | - | - | - | - | -
O=C(NC1=C(NC2CCS(=O)(=O)C2)C(=O)c2ccccc2C1=O)c1ccccc1 (stereo unspecified) | 1.3µM | . | - | - | -
Cc1ccsc1C=C1C(=O)c2ccccc2C1=O | - | - | - | ? | 14.1µM
COC(=O)CC1C(=O)NC2CCCCC2N1C(=O)CCl (stereo unspecified) | - | 6.31µM | - | - | -
CN(C)c1nc(C=C(C#N)C#N)c(Cl)n1-c1ccc(F)cc1 | - | 1.78µM | - | - | -
CCC(C)c1ccc(OCC(=O)Nc2cccc(-c3nc4ncccc4o3)c2)cc1 (stereo unspecified) | . | - | - | . | .
CCCOc1cccc(C(=O)NC(=S)Nc2ccccc2)c1 | - | ? | - | - | -
Cn1nnnc1SCC(=O)N1N=C(c2ccc(Cl)cc2)CC1c1ccco1 (stereo unspecified) | . | . | - | - | .
CC(=O)Nc1ccc(CN(C)c2c(C)nc3ccc(C(=O)NC4CCN(Cc5ccccc5)CC4)cn23)cc1 | . | . | - | -[18.4 µM] | .
Cc1cc(C)n2nc3nc(N4CCCCC4)nc(-c4ccco4)c3c2n1 | ? | 1.4µM | ? | - | -
COc1cc(OC)cc(-c2nnc3n2N=C(c2ccccc2OC)CS3)c1 | - | . | . | . | .
Cc1cc(C(F)F)n2ncc(C(=O)NCCc3ccc(Cl)cc3)c2n1 | - | - | - | - | -
C[C@]12CCC(=O)C=C1CC[C@@H]1[C@@H]2CC[C@@]2(C)[C@H]1CC[C@]2(C)O | - | - | - | - | -
N#CC(C#N)=Cc1ccc(OC(=O)c2ccccn2)cc1 | - | 8.9µM | - | - | -
CCCc1ccc(C#N)c(SC2CC(=O)N(c3ccc(OC)cc3)C2=O)n1 (stereo unspecified) | - | ? | - | - | -
O=C(CSc1n[nH]c(-c2ccc(S(=O)(=O)NC3CCCCC3)cc2)n1)N1CCCC1 | - | - | - | - | -
O=C(O)c1ccc(Cn2cnc3cccnc32)cc1 | ? | 50µM | ? | - | -
CC(C)Cn1c(/C=C/c2ccco2)nc2ccccc21 | - | 7.9µM | - | - | -
O=[N+]([O-])c1cc(S(=O)(=O)N2CCCC2)ccc1N/N=C/c1ccncc1 | - | - | - | - | -
O=C(Nc1ccc2c(c1)OCCO2)c1ccco1 | - | - | - | - | 25.1µM
O=C(CSc1nc(=O)n(CCN2CCOCC2)c2c1CCC2)Nc1ccc(OC(F)(F)F)cc1 | . | - | - | - | .
COc1ccc(Cl)cc1NC(=O)c1c(NCc2ccc(C)o2)sc2c1CCCCC2 | . | 3.55µM | ? | . | .
COc1ccc(-c2nc(N)nc(C(F)(F)F)c2-c2cscn2)c(O)c1 | - | - | - | - | -
